biological target: NADPH oxidase 2 (Homo sapiens) (UniProt P04839); test: compounds shifting NOX2 Amplex Red fluorescence – cell-based, HEK293-NOX2, PMA-stimulated, NOX inhibitor project, primary screen (AID 1159); conditions: 45 min, higher = more signal, called active from +8 up or from −8 down; also: test concentration not given here
Sequence (P04839 whole entry, looked up): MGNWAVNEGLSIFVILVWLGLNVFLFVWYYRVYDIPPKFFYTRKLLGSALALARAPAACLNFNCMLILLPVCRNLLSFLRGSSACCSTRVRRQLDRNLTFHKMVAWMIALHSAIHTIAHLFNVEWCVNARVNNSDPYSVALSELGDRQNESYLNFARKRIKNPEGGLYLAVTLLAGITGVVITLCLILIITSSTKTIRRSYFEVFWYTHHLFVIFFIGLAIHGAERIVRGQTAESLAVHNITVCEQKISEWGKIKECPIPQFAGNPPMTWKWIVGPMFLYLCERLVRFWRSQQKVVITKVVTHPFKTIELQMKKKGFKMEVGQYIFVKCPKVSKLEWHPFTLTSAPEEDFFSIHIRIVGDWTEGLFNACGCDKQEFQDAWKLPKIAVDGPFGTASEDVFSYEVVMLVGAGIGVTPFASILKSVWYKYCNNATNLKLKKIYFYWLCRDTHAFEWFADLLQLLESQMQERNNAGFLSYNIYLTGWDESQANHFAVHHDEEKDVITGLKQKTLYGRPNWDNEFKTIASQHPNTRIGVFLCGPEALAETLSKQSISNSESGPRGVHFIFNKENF

z-score, inactive:
COC(=O)[C@@]1(Cc2ccc(F)cc2)[C@H]2c3cc(C(=O)N4CCCC4)n(Cc4ccc(OC(F)(F)F)cc4)c3C[C@H]2CN1C(=O)c1ccccc1 0.372
C[N+](C)(C)CCCC[C@@H]1NC(=O)[C@H]2C[C@@H](C(=O)O)[C@@H](c3ccc(O)cc3)N2C1=O -1.77
CN1C(=O)C2CC=C(C3=CCO[C@@H]3[C@H]3CCCN3S(=O)(=O)c3ccccc3[N+](=O)[O-])CC2C1=O (some centres not stated) 0.278
COC(=O)[C@@]1(Cc2ccc(F)cc2)[C@H]2c3cc(C(=O)N4CCCC4)n(Cc4ccc(C(F)(F)F)nc4)c3C[C@H]2CN1C(=O)c1ccccc1 0.0745
C=C(CCCC)/C(=C/C[C@@H](OC(C)=O)c1cccc(OCCO)c1)c1cc(C(=O)OC)ccc1OC -2.13
O=C/C=C/c1ccc(-c2ccccc2)cc1 0.388
O=C1O[C@H](c2ccccc2)[C@H](c2ccccc2)N2[C@H]1[C@@H](C(=O)N1CCCCCCC1)[C@]1(C(=O)Nc3ccc(C#CCCO)cc31)[C@H]2c1ccc(O)cc1 1.28
C=CCNC(=O)[C@H]1[C@@H]2C(=O)O[C@@H](c3ccccc3)[C@@H](c3ccccc3)N2[C@@H](c2ccc(O)cc2)[C@]12C(=O)Nc1ccc(C#CCC(C(=O)OC)C(=O)OC)cc12 1.82
C[C@]1(C(=O)O)c2ccccc2C(=O)N(Cc2cc(C(F)(F)F)cc(C(F)(F)F)c2)[C@H]1c1ccc(CO)cc1 0.803
C=CCOC(=O)[C@H]1[C@@H]2C(=O)O[C@@H](c3ccccc3)[C@@H](c3ccccc3)N2[C@@H](c2ccc(OCCOC(=O)[C@H]3C[C@H]4C(=O)NCC(=O)N4[C@H]3c3ccc(O)cc3)cc2)[C@]12C(=O)Nc1ccccc12 2.06
COc1ccc([Si](C)(C)[C@H]2[C@H](CC(=O)N3CCC[C@H]3CO)O[C@@]3(C(=O)N(Cc4cccc(N5CCCCC5=O)c4)c4ccccc43)[C@@H]2C)cc1 1.45
C=CCNC(=O)[C@H]1[C@@H]2C(=O)O[C@@H](c3ccccc3)[C@@H](c3ccccc3)N2[C@@H](c2ccc(O)cc2)[C@]12C(=O)N(C(=O)OCCOC)c1ccc(C#Cc3ccc(OC)cc3)cc12 1.62
O=C(CS)NCCCCCCNC(=O)[C@H]1C[C@H]2C(=O)NCC(=O)N2[C@H]1c1cccc(OCCO)c1 2.14
COc1cc(Cc2cc3c(c(-c4ccccc4)n2)[Si](C(C)C)(C(C)C)OC3)cc(OC)c1OC 1.04
Cc1c(NC(=O)/C(C#N)=C/C=C/c2ccc([N+](=O)[O-])cc2)c(=O)n(-c2ccccc2)n1C -0.696
CCOC(=O)C[C@H]1[C@H](OC(=O)c2ccccc2-c2ccccc2)[C@@H](NC(=O)CC(C)C)c2cc(OCCCO)ccc2N1C(=O)c1ccccc1 0.924
COCCOC(=O)N1C(=O)[C@@]2(c3cc(C#CCNC(N)=O)ccc31)[C@H](c1ccc(O)cc1)N1[C@H](c3ccccc3)[C@H](c3ccccc3)OC(=O)[C@H]1[C@@H]2C(=O)N1CCc2cc(OC)c(OC)cc2C1 1.15

biological target: NADPH oxidase 4 (Homo sapiens) (UniProt Q9NPH5); test: compounds shifting NOX4 Amplex Red fluorescence – cell-based, HEK293-NOX4, tetracycline-induced, NOX inhibitor project, primary screen (AID 1160); conditions: HEK293-NOX4, Amplex Red H2O2 fluorescence, 45 min; higher = more signal, called active from +8 up or from −8 down
Sequence (Q9NPH5 whole entry, looked up): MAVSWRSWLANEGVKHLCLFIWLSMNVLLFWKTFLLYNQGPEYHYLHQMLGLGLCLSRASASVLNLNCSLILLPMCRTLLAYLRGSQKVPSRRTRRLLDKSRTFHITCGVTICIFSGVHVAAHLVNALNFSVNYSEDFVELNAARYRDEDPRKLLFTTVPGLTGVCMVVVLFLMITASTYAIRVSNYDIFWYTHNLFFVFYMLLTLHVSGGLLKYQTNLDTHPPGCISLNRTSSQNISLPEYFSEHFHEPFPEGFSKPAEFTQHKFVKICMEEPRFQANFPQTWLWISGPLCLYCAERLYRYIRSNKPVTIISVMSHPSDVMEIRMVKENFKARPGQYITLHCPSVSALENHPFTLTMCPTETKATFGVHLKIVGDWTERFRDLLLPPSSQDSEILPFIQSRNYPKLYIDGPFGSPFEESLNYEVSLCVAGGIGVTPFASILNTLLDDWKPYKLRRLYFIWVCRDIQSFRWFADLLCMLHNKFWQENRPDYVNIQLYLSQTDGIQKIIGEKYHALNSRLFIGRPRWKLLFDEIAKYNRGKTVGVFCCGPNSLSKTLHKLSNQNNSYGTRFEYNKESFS

z-score, inactive:
COC(=O)[C@@]1(Cc2ccc(F)cc2)[C@H]2c3cc(C(=O)N(C)C)n(CCF)c3C[C@H]2CN1C(=O)c1ccccc1 0.864
COC(=O)[C@@]1(Cc2ccccc2)[C@H]2c3cc(C(=O)N(C)C)n(Cc4ccc(Cl)c(C(F)(F)F)c4)c3C[C@H]2CN1C(=O)c1ccccc1 -0.895
COc1ccc(NN2C(C(O)c3ccc(F)cc3)C=CC3C(=O)N(C4CCCCC4)C(=O)C32)cc1 (configuration not stated) -3.25
[N-]=[N+]=NCc1ccccc1C[C@@]1(C(N)=O)N=C(c2ccc(OCCCO)cc2)O[C@@H]1c1ccccc1N=[N+]=[N-] -0.393
O=C1O[C@H](c2ccccc2)[C@H](c2ccccc2)N2[C@H]1[C@@H](C(=O)Nc1nc3ccccc3s1)[C@]1(C(=O)Nc3ccccc31)[C@H]2c1ccccc1OCCO 0.862
CC(C)c1ccc(NN2C(C(O)C(C)c3ccccc3)C=CC3C(=O)N(c4ccccc4)C(=O)C32)cc1 (configuration not stated) -2.63
COCCCNC(=O)[C@]1(Cc2ccccc2N=[N+]=[N-])N=C(c2ccc(OCCCO)cc2)O[C@@H]1c1ccccc1 0.471
COC(=O)[C@@]1(Cc2ccc(OC)cc2)[C@H]2c3cc(C(=O)N(C)C)n(Cc4c(CO)[nH]cc(C)c4=O)c3C[C@H]2CN1C(=O)c1ccccc1 -0.719
COC(=O)C(CC#Cc1ccc2c(c1)[C@]1(C(=O)N2)[C@H](c2ccc(OCCO)cc2)N2[C@H](c3ccccc3)[C@H](c3ccccc3)OC(=O)[C@H]2[C@@H]1C(N)=O)C(=O)OC 0.784
O=C1N(Cc2ccccc2)Cc2ccccc2C[C@@]12COC(c1ccc(OCCCO)cc1)=N2 -0.977
COCCCNC(=O)[C@@]1(c2ccc([N+](=O)[O-])cc2)CC(=O)N(C2CCCCC2)[C@@H]1c1ccc(CO)cc1I 0.381
CO[C@H]1O[C@H](CO)[C@@H](OC(=O)Nc2ccccc2)[C@@H]2OC(=O)[C@@H](Cc3ccccc3)C/C=C/C[C@H](Cc3ccccc3)C(=O)O[C@@H]12 -0.266
O=C1O[C@@H](c2ccccc2)[C@@H](c2ccccc2)N2[C@@H](c3ccc(OCCO)cc3)[C@]3(C(=O)Nc4ccc(C#CC5=CCCCC5)cc43)[C@@H](C(=O)Nc3nc4ccccc4s3)[C@H]12 -0.188
COCCOC(=O)N1C(=O)[C@@]2(c3cc(C#CC4(O)CCCCCC4)ccc31)[C@H](C(N)=O)[C@H]1C(=O)O[C@H](c3ccccc3)[C@H](c3ccccc3)N1[C@@H]2c1ccc(OCCO)cc1 0.984
COC(=O)C(CC#Cc1ccc2c(c1)[C@]1(C(=O)N2)[C@H](C(N)=O)[C@H]2C(=O)O[C@H](c3ccccc3)[C@H](c3ccccc3)N2[C@@H]1c1ccccc1OCCO)C(=O)OC 0.723
Cc1ccc(S[C@]2(C(=O)NCC(C)C)CC(=O)N(C(C)C)[C@@H]2c2ccc(CO)cc2I)cc1 -0.511
CN1C2C=C(c3ccc(CO)cc3)C(C3C(=O)N(C(N)=O)C(=O)C32)C1C1CC1 (configuration not stated) -1.29
[N-]=[N+]=NCc1ccccc1[C@H]1OC(c2ccc(OCCCO)cc2)=N[C@@]1(CCS(=O)(=O)c1ccccc1)C(=O)O 1.09
COC(=O)[C@@]1(Cc2ccc(F)cc2)[C@H]2c3cc(C(=O)N4CCCC4)n(Cc4ccc(OC(F)(F)F)cc4)c3C[C@H]2CN1C(=O)c1ccccc1 0.32
C[N+](C)(C)CCCC[C@@H]1NC(=O)[C@H]2C[C@@H](C(=O)O)[C@@H](c3ccc(O)cc3)N2C1=O -1.23
CN1C(=O)C2CC=C(C3=CCO[C@@H]3[C@H]3CCCN3S(=O)(=O)c3ccccc3[N+](=O)[O-])CC2C1=O (some centres not stated) 1.22
COC(=O)[C@@]1(Cc2ccc(F)cc2)[C@H]2c3cc(C(=O)N4CCCC4)n(Cc4ccc(C(F)(F)F)nc4)c3C[C@H]2CN1C(=O)c1ccccc1 0.488
C=C(CCCC)/C(=C/C[C@@H](OC(C)=O)c1cccc(OCCO)c1)c1cc(C(=O)OC)ccc1OC -1.16
O=C/C=C/c1ccc(-c2ccccc2)cc1 -1.85
O=C1O[C@H](c2ccccc2)[C@H](c2ccccc2)N2[C@H]1[C@@H](C(=O)N1CCCCCCC1)[C@]1(C(=O)Nc3ccc(C#CCCO)cc31)[C@H]2c1ccc(O)cc1 0.892
C=CCNC(=O)[C@H]1[C@@H]2C(=O)O[C@@H](c3ccccc3)[C@@H](c3ccccc3)N2[C@@H](c2ccc(O)cc2)[C@]12C(=O)Nc1ccc(C#CCC(C(=O)OC)C(=O)OC)cc12 0.194
C[C@]1(C(=O)O)c2ccccc2C(=O)N(Cc2cc(C(F)(F)F)cc(C(F)(F)F)c2)[C@H]1c1ccc(CO)cc1 0.0284
C=CCOC(=O)[C@H]1[C@@H]2C(=O)O[C@@H](c3ccccc3)[C@@H](c3ccccc3)N2[C@@H](c2ccc(OCCOC(=O)[C@H]3C[C@H]4C(=O)NCC(=O)N4[C@H]3c3ccc(O)cc3)cc2)[C@]12C(=O)Nc1ccccc12 -0.365
COc1ccc([Si](C)(C)[C@H]2[C@H](CC(=O)N3CCC[C@H]3CO)O[C@@]3(C(=O)N(Cc4cccc(N5CCCCC5=O)c4)c4ccccc43)[C@@H]2C)cc1 1.44
C=CCNC(=O)[C@H]1[C@@H]2C(=O)O[C@@H](c3ccccc3)[C@@H](c3ccccc3)N2[C@@H](c2ccc(O)cc2)[C@]12C(=O)N(C(=O)OCCOC)c1ccc(C#Cc3ccc(OC)cc3)cc12 0.725
O=C(CS)NCCCCCCNC(=O)[C@H]1C[C@H]2C(=O)NCC(=O)N2[C@H]1c1cccc(OCCO)c1 1.22
COc1cc(Cc2cc3c(c(-c4ccccc4)n2)[Si](C(C)C)(C(C)C)OC3)cc(OC)c1OC 0.424
Cc1c(NC(=O)/C(C#N)=C/C=C/c2ccc([N+](=O)[O-])cc2)c(=O)n(-c2ccccc2)n1C 0.0994
CCOC(=O)C[C@H]1[C@H](OC(=O)c2ccccc2-c2ccccc2)[C@@H](NC(=O)CC(C)C)c2cc(OCCCO)ccc2N1C(=O)c1ccccc1 0.899
COCCOC(=O)N1C(=O)[C@@]2(c3cc(C#CCNC(N)=O)ccc31)[C@H](c1ccc(O)cc1)N1[C@H](c3ccccc3)[C@H](c3ccccc3)OC(=O)[C@H]1[C@@H]2C(=O)N1CCc2cc(OC)c(OC)cc2C1 -0.909
